Screening results from PubChem.
In the library only some 14% were active in any assay of this set; here they are far more common.
Pf growth 96h – Primary qHTS for delayed death inhibitors of the malarial parasite plastid, 96 hour incubation; P. falciparum luciferase reporter growth, 96 h; Potency, µM (series often up to 28.7 µM), actives largely listed as inhibitors; 320,000 compounds, 6.9% hits; AID 504834, 2011
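Parasite growth measured via integrated firefly luciferase reporter in P. falciparum. Infected erythrocytes at 2% hematocrit, 0.05% parasitemia final were treated 96 hours at 37 C under 5% CO2, and luminescence was read.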
HCMV antiviral – qHTS Assay for inhibitors of the human cytomegalovirus (HCMV); HFF cells, HCMV-luciferase reporter, 72 h; stronger effect = lower value; activity change, negative = inhibition, % at 57.5 µM; 410,000 compounds, 4.5% hits; in the data active = activity change below about -60%; inconclusive = no clear call, values can overlap the other calls; inactive = above about -39%
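Inhibition of viral replication was scored as loss of reporter luminescence in HFFs infected with HCMV-luciferase (MOI 1 PFU/cell) for 72 h; compounds tested at 2 doses, normalized to buffer and Salinomycin controls.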
Marburg entry inh – qHTS for inhibitors of binding or entry into cells for Marburg Virus | 300,000 compounds, 1.8% hits | Marburg virus pseudotyped entry inhibition, cell reporter | Potency, µM (series often up to 37.8 µM), most hits filed as inhibitors; calls by dose curve; tested in HEK293 cells
Lassa entry inh – qHTS for Inhibitors of binding or entry into cells for Lassa Virus | Lassa virus pseudotype entry inhibition, cell reporter | Potency, µM (highest dose often 37.9 µM), hits mostly inhibitors | 300,000 compounds, 1.2% hits; calls by dose curve; tested in HEK293 cells; also: nearly all actives have a fitted effect of over 50% in size
HCV inh – qHTS Assay for Inhibitors of Hepatitis C Virus (HCV); AID 651820, 2012; Huh7.5.1 HCVcc-Cre infection, luciferase reporter, 44 h; 340,000 compounds, 3.4% hits; Potency, µM (highest dose often 41.8 µM), hits mostly inhibitors
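HCVcc-Cre virus at an moi near 0.5 was added right after compound to cells cultured 4 h from seeding (1,000 cells/well). Luciferase activity was determined 44 h later, 15 min after substrate addition at RT.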
Pf growth 48h – Primary qHTS for delayed death inhibitors of the malarial parasite plastid, 48 hour incubation; AID 504832, 2011; P. falciparum luciferase growth in erythrocytes, 48 h; Potency, µM (doses to about 28.7 µM), actives largely listed as inhibitors; 310,000 compounds, 5.9% hits
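Luciferase-expressing P. falciparum in infected erythrocytes (2% hematocrit, 0.1% parasitemia final) in RPMI 1640/0.5% Albumax were exposed to compound for 48 hours at 37 C, 5% CO2; growth read as luminescence.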
Each line names hits and unclear results; the compound was inactive in the other large screens; ! = not confirmed by another sample. Unless noted, calls follow the shape of the dose curve; as a rule, active = well fitted inhibition curve with a large enough effect; inconclusive = small, poorly fitted or top-dose-only effect, or another doubt; inactive = no such curve, though single readings can be large or run the other way.

O=C(O)COc1ccccc1/C=C1\SC(=Nc2ccc(F)cc2)N(c2ccc(F)cc2)C1=O	Pf growth 96h inconclusive, Pf growth 48h 10.4µM (no result: Marburg entry inh, Lassa entry inh)
COc1ccc(OC)c(C(=O)COC(=O)c2c(OC)cccc2OC)c1	none
CCCC[C@]12Cc3c(ccc4ccccc34)C(O1)C1=C(O2)C(=O)c2ccccc2C1=O	Pf growth 48h 1.5µM (no result: HCMV antiviral, Marburg entry inh, Lassa entry inh, HCV inh)
Cc1cccc(CNc2ccc(C(CC(N)=O)NC(=O)Cc3cccc4ccccc34)cc2[N+](=O)[O-])c1 (stereo not drawn)	HCMV antiviral -78.7, Pf growth 48h inconclusive (no result: Marburg entry inh, Lassa entry inh)
Cc1ccc2c(c1)CCCN2CC(=O)Nc1cccc(S(=O)(=O)N2CCCC2)c1	Pf growth 96h inconclusive, Pf growth 48h inconclusive (no result: Marburg entry inh, Lassa entry inh)
Cn1cc(CN2CCN(CC(C)(C)C)C(CCO)C2)c2ccccc21 (stereo not drawn)	Pf growth 96h 1.5µM, Marburg entry inh inconclusive
CN(CCc1ccccc1)C(=O)c1ccc(NC(=O)Cc2ccc(NC(=O)C3CCCN(C(=O)C4CCC4)C3)cc2)cc1 (stereo not drawn)	HCMV antiviral -69.9, HCV inh inconclusive (no result: Pf growth 96h, Lassa entry inh, Pf growth 48h)
COc1ccc(C(CNC(=O)C(CCSC)NC(=O)c2ccccc2OC)N2CCCCC2)cc1 (stereo not drawn)	Pf growth 96h 12µM, Pf growth 48h inconclusive
CCC[C@@H](/C=C/C(=O)OC(C)(C)C)NC(=O)C(F)(F)F	none (no result: Pf growth 96h, Marburg entry inh, Lassa entry inh, HCV inh, Pf growth 48h)
COc1ccc(-c2cc(C(=O)NCc3ccc(F)cc3)c3c(-c4ccc(F)cc4)[nH]nc3n2)cc1OC	HCMV antiviral -101.0, Lassa entry inh inconclusive (no result: Pf growth 96h, Marburg entry inh, HCV inh, Pf growth 48h)
C=CC[C@@](C(C)=O)(C(=O)OC)[C@@H](NC(=O)OC)c1ccccc1	none (no result: Pf growth 96h, HCMV antiviral, Lassa entry inh, HCV inh, Pf growth 48h)
CCOC(=O)Cn1c(=O)oc2cc(S(=O)(=O)N3CCN(c4cccc(C)c4C)CC3)ccc21	none (no result: Pf growth 96h, HCV inh, Pf growth 48h)
Cc1ccc(NC(=S)NC2CCN(Cc3ccccc3)CC2)cc1	Pf growth 96h inconclusive, HCMV antiviral inconclusive, HCV inh inconclusive, Pf growth 48h inconclusive
CC(C)(C)n1nnnc1C(c1cccs1)N1CCN(c2ccccc2)CC1 (stereo not drawn)	Lassa entry inh inconclusive, Pf growth 48h inconclusive
COc1n[nH]c(C(=O)Nc2cc(Cl)ccc2Cl)c1[N+](=O)[O-]	Pf growth 96h 4.7µM, Marburg entry inh inconclusive, Pf growth 48h inconclusive
O=C(NCCc1ccccc1Cl)c1ccc2c(=O)n(-c3ccccc3)c(=O)[nH]c2c1	HCMV antiviral inconclusive (no result: Pf growth 96h, HCV inh, Pf growth 48h)
CNC[C@H]1Oc2ccc(NC(=O)Cc3cn(C)c4ccccc34)cc2CC(=O)N([C@@H](C)CO)C[C@H]1C	none (no result: Pf growth 96h, Marburg entry inh, Lassa entry inh, Pf growth 48h)
CC(O)/C=C/C1OC(=O)CC1Nc1ccc(C=O)cc1 (stereo not drawn)	Pf growth 96h 7.38µM (no result: Marburg entry inh, Lassa entry inh)
NC(=O)c1ccc(-c2nnn(CC(=O)Nc3cccc(S(=O)(=O)N4CCCC4)c3)n2)cc1	none (no result: Marburg entry inh, Lassa entry inh)
COc1ccccc1N(C)S(=O)(=O)c1ccc(C(=O)OCC(=O)NCCC2=CCCCC2)cc1	HCMV antiviral -62, Marburg entry inh inconclusive
Cc1ccc(CNC(=O)Cn2c(=O)cc(-c3ccccc3)c3c(C)nn(C)c32)cc1	none (no result: Pf growth 96h, Marburg entry inh, HCV inh, Pf growth 48h)
COc1cccc(-n2nnnc2SCC(=O)c2cc(OC)ccc2OC)c1	Pf growth 96h 12µM (no result: HCMV antiviral, Marburg entry inh, Lassa entry inh, HCV inh)
CCCCOc1ccc(CSC2=NCCN2)cc1[N+](=O)[O-]	Pf growth 96h 13.1µM, Marburg entry inh inconclusive, HCV inh inconclusive, Pf growth 48h inconclusive
COc1ccc(CN(C)CC2CCCN(CCc3ccc(Cl)cc3)C2)cc1OC (stereo not drawn)	Marburg entry inh 2.2µM, Lassa entry inh inconclusive, HCV inh 10µM, Pf growth 48h inconclusive
CCC1CCCCN1CCCNC(=O)c1ccc2c(c1)N(Cc1ccc(Cl)cc1)C(=O)c1ccccc1S2(=O)=O (stereo not drawn)	HCMV antiviral -106, Marburg entry inh inconclusive, Lassa entry inh inconclusive (no result: Pf growth 96h, HCV inh, Pf growth 48h)
O=C1CC(/C=C/c2ccccc2)(C(=O)NC2CCCC2)N1c1ccc(S(=O)(=O)N2CCCC2)cc1 (stereo not drawn)	Marburg entry inh inconclusive
CCCCC(CC)CNC(=O)c1[nH]c(C)c(C(C)=O)c1C (stereo not drawn)	Pf growth 96h inconclusive, HCMV antiviral -65 (no result: Lassa entry inh, Pf growth 48h)
CCCCN(C)CCCNC(=O)c1cc(-c2ccc(Br)s2)nc2ccccc12	HCMV antiviral -68, Lassa entry inh inconclusive (no result: Pf growth 96h, HCV inh, Pf growth 48h)
O=c1c2ccccc2nnn1CSc1nnc(COc2ccc(Cl)cc2)n1Cc1ccco1	HCMV antiviral -60, HCV inh inconclusive, Pf growth 48h inconclusive
COc1ccccc1C(CNC(=O)C(CCSC)NC(=O)c1ccccc1Cl)N1CCCC1 (stereo not drawn)	Marburg entry inh 2.8µM (no result: Pf growth 96h, Pf growth 48h)
CC(NC(=O)Nc1cccc(Cl)c1)C(c1cccs1)N1CCCC1 (stereo not drawn)	Pf growth 96h 9.28µM, Marburg entry inh inconclusive, Pf growth 48h inconclusive
CN(C)Cc1ccccc1CNC(=O)c1ccc(Cl)c(S(=O)(=O)NC2CC2)c1	none (no result: Pf growth 96h, Marburg entry inh, Lassa entry inh, HCV inh, Pf growth 48h)
COc1ccc2c(c1)c(C(C)=O)c(C)n2C	HCMV antiviral inconclusive, Marburg entry inh inconclusive, HCV inh inconclusive
CCOc1ccc(-c2ncncc2-c2ccc(OC)cc2)c(O)c1	Pf growth 96h inconclusive, HCMV antiviral inconclusive, Marburg entry inh inconclusive, Pf growth 48h 7.4µM
Cc1cccc(CN2CCN(Cc3ccc(-n4cccn4)cc3)CC2CCO)n1 (stereo not drawn)	HCMV antiviral inconclusive (no result: Marburg entry inh, Lassa entry inh)
COc1ccc(CNC(=O)c2c(F)c(F)c(F)c(F)c2F)cc1	Pf growth 96h inconclusive, HCMV antiviral -102, HCV inh inconclusive
Cc1ccc(S(=O)(=O)N2CCN(C(=O)CCn3nc(C)c(C)c3C)CC2)cc1C	none
O=c1c2c3c(sc2n(Cc2ccccc2F)c(=O)n1-c1ccc(Cl)cc1)CCCC3	none (no result: Pf growth 96h, HCV inh, Pf growth 48h)
COc1cc(OC)cc(C(=O)Nc2cc(NC(=O)c3ccco3)ccc2OC)c1	HCV inh 10µM, Pf growth 48h inconclusive
O=C(CCC1CCCCC1)NC1CCCCC1	none (no result: Pf growth 96h, Pf growth 48h)
CC[C@@]1(O)C[C@H](O[C@H]2C[C@@H](N(C)C)[C@@H](O[C@H]3C[C@@H](O)[C@@H](O[C@H]4CCC(=O)[C@@H](C)O4)[C@@H](C)O3)[C@@H](C)O2)c2c(cc3c(c2O)C(=O)c2c(O)cccc2C3=O)[C@H]1C(=O)OC	Pf growth 96h 0.06µM, Pf growth 48h 0.085µM (no result: HCMV antiviral, Marburg entry inh, Lassa entry inh, HCV inh)
COc1ccc(NS(=O)(=O)c2cc(NS(=O)(=O)c3cccs3)ccc2C)cc1	none
CC(=O)Nc1ccc(NC2=Nc3ccccc3N3C2=Nc2c(c(C)nn2-c2ccccc2)C3c2ccccc2)cc1 (stereo not drawn)	Pf growth 96h inconclusive, HCMV antiviral -98.5, Marburg entry inh inconclusive, Lassa entry inh inconclusive, Pf growth 48h 0.928µM
Cc1nn2c(C)c(C(=O)NC(C)(C)C)cnc2c1-c1ccc(F)cc1	none (no result: Pf growth 96h, Marburg entry inh, HCV inh, Pf growth 48h)
CCCCNC(=O)c1cc2cccc([N+](=O)[O-])c2[nH]1	Pf growth 96h inconclusive, Lassa entry inh inconclusive, HCV inh inconclusive, Pf growth 48h 2.6µM
Cc1ccc(NC(=S)N2CCCC(c3nc4ccccc4[nH]3)C2)cc1 (stereo not drawn)	HCV inh 2.51µM
